Assay outcomes deposited in PubChem BioAssay by National Center for Advancing Translational Sciences (NCATS).
In the library only some 4% were active in any assay of this set; here they are far more common.
GRP78 ERSR act – qHTS for Inducers of the Endoplasmic Reticulum Stress Response (ERSR) in Human Glioma: qHTS; U87-MG GRP78 promoter luciferase reporter, 16 h; Potency, µM, most hits filed as activators; AID 602332, 2012; 420,000 tested, 0.02% active; active means well fitted activation curve with a large enough effect; further: series mostly up to about 76 µM; nearly all actives have a fitted effect of over 35% in size
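ERSR induction read as luciferase luminescence (Bright-Glo, 10 min at room temperature) in stably transfected human U87-MG glioma cells exposed to compounds for 16 h, using GRP78 as sensor.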
TRHR enhancer – qHTS for Small Molecule Agonists and Allosteric Enhancers of Human TRH Receptor: Primary Screen for Enhancers; enhancement, % at 2 µM; 360,000 tested, 0.66% active; AID 493056, 2011; TRHR cells, fluo-8 calcium fluorescence, EC20 TRH enhancement; Thyrotropin-releasing hormone receptor (Homo sapiens), P34981; in the data active means enhancement above about 30%
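Enhancer read-out: after compound pinning and an initial kinetic agonist-mode read, an EC20 of TRH (10 nM final) was injected and fluo-8 calcium signal (Ex 480/Em 530) followed at 1 s/cycle for 100 cycles in TRHR-expressing cells.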
D1 antag – Antagonist of Human D 1 Dopamine Receptor: qHTS; 360,000 tested, 3.2% active; D(1A) dopamine receptor (Homo sapiens), P21728; AID 504652, 2011; HEK293 TREx D1 cells, calcium flux, dopamine EC80; stronger effect = lower value; activity change, negative = inhibition, % at 10 µM; in the data active means activity change below about -30%
Target sequence (P21728 whole entry, looked up): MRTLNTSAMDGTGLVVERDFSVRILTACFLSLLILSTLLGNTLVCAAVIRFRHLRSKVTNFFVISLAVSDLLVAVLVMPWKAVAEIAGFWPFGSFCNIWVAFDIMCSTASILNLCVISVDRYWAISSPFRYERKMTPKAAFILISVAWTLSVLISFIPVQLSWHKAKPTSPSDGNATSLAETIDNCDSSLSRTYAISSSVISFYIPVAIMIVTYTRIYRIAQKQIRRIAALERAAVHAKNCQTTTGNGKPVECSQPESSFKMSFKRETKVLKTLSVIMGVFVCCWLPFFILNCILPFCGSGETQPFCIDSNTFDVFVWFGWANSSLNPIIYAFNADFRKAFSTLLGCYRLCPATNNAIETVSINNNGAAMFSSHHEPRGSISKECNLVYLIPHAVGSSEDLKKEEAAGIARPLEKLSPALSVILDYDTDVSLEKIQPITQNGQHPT
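Antagonism measured as reduced calcium response to an EC80 dopamine addition following 180 s compound pre-read; cells were inducible HEK293 Trex D1 plated overnight at 30 C, read kinetically at 1 cycle/sec.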
TRHR agonist – qHTS for Small Molecule Agonists and Allosteric Enhancers of Human TRH Receptor: Primary Screen for Agonists; activation, % at 2 µM; 360,000 tested, 0.18% active; AID 493084, 2011; TRHR cells, calcium flux fluo-8, FDSS agonist mode
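Steps: seed TRHR cells overnight; add fluo-8 no-wash Ca dye, RT 30 min–1.5 h; record 10 s baseline; pin-transfer compounds; monitor fluorescence 1 cycle/s for the agonist window. Calcium increases flag candidate agonists.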
D1 agonist – Allosteric Agonists of the Human D1 Dopamine Receptor: qHTS; HEK293 T-REx D1 cells, calcium flux, agonist mode; activation, % at 2 µM; D(1A) dopamine receptor (Homo sapiens), P21728; AID 504660, 2011; 360,000 tested, 1% active
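Agonism was scored from calcium flux recorded over 180 s (1 read/s) after pintool compound addition, following a 10-cycle baseline. Cells were inducible force-coupled HEK293 TREx D1, plated overnight at 30 C and loaded with no-wash calcium dye.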
D1 potentiator – Potentiators of Human D1 Dopamine Receptor: qHTS; D(1A) dopamine receptor (Homo sapiens), P21728; HEK293 TREx D1 cells, calcium flux, dopamine EC20 potentiation; potentiation, % at 10 µM; 360,000 tested, 0.036% active; in the data active means potentiation above about 30%
Hits are given with their value; ! = a repeat was not active. Unless noted, no stated cut-off is given here; in the data, active means activation above about 30%; inactive means the rest.

Screening Clc1ccc(Nc2ccc(Cl)nn2)cc1 returned GRP78 ERSR act inactive, TRHR enhancer inactive, D1 antag inactive, TRHR agonist inactive, D1 agonist inactive and D1 potentiator inactive.
`COc1cc(NC(=O)c2cc([N+](=O)[O-])ccc2N2CCOCC2)ccc1NC(=O)c1ccco1` gave GRP78 ERSR act inactive, TRHR enhancer inactive, D1 antag inactive, TRHR agonist inactive, D1 agonist inactive and D1 potentiator inactive.
For Cc1ccc(NC(=O)c2c(C)nn(-c3ccccc3)c2-n2cccc2)c(Cl)c1 the results were GRP78 ERSR act inactive, TRHR enhancer inactive, D1 antag -33, TRHR agonist inactive, D1 agonist inactive and D1 potentiator inactive.
`CC(=O)Nc1cccc2c1C(=O)N(c1ccccc1C)C2=O` gave GRP78 ERSR act inactive, TRHR enhancer inactive, D1 antag inactive, TRHR agonist inactive, D1 agonist inactive and D1 potentiator inactive.
`CN(C)S(=O)(=O)NCc1ccc2c(c1)OCO2` gave GRP78 ERSR act inactive, TRHR enhancer inactive, D1 antag inactive, TRHR agonist inactive, D1 agonist inactive and D1 potentiator inactive.
Screening Cc1ccc(NC(=O)c2ccc3nc[nH]c3c2)cc1C returned GRP78 ERSR act inactive, TRHR enhancer inactive, D1 antag inactive, TRHR agonist inactive, D1 agonist inactive and D1 potentiator inactive.
For O=C(c1ccc2c(c1)N(Cc1c(F)cccc1Cl)C(=O)c1ccccc1S2)N1CCCC1 the results were GRP78 ERSR act inactive, TRHR enhancer inactive, D1 antag inactive, TRHR agonist inactive, D1 agonist inactive and D1 potentiator inactive.
CC1CCCN(CCCOc2ccc(Cl)cc2Br)C1 (configuration not stated) was read as GRP78 ERSR act inactive, TRHR enhancer inactive, D1 antag -52, TRHR agonist inactive, D1 agonist inactive and D1 potentiator inactive.
For O=C(CSc1nnc2n1CCCCC2)NCc1ccccc1 the results were GRP78 ERSR act inactive.
Screening O=C1c2cccc3c([N+](=O)[O-])ccc(c23)C(=O)N1c1ccccn1 returned GRP78 ERSR act inactive, TRHR enhancer inactive, D1 antag -42.1, TRHR agonist inactive, D1 agonist inactive and D1 potentiator inactive.
`Cc1ccc(CNc2nc3ccccc3n3cnnc23)cc1` gave GRP78 ERSR act inactive, TRHR enhancer inactive, D1 antag -37!, TRHR agonist inactive, D1 agonist inactive and D1 potentiator inactive.
Cc1c(C(=O)O)sc(S(=O)(=O)N2CCN(C(=O)Cc3ccccc3)CC2)c1C(=O)O was read as GRP78 ERSR act inactive, TRHR enhancer inactive, D1 antag inactive, TRHR agonist inactive, D1 agonist inactive and D1 potentiator inactive.
Screening COc1cc(NC(=O)c2cccc([N+](=O)[O-])c2C)ccc1NC(=O)c1ccco1 returned GRP78 ERSR act inactive, TRHR enhancer inactive, D1 antag -36.1, TRHR agonist inactive, D1 agonist inactive and D1 potentiator inactive.
Screening Cc1ccc(CC(=O)N2CCN(c3ccc([N+](=O)[O-])cc3)CC2)cc1 returned GRP78 ERSR act inactive, TRHR enhancer inactive, D1 antag -42, TRHR agonist inactive, D1 agonist inactive and D1 potentiator inactive.
O=C(Nc1ccc2c(c1)oc1ccccc12)c1ccncc1 was read as GRP78 ERSR act inactive, TRHR enhancer inactive, D1 antag inactive, TRHR agonist inactive, D1 agonist inactive and D1 potentiator inactive.
Screening COc1ccc(NCc2nnc(SCC(=O)c3ccc(OC)cc3)n2C)cc1 returned GRP78 ERSR act inactive, TRHR enhancer inactive, D1 antag -33, TRHR agonist inactive, D1 agonist inactive and D1 potentiator inactive.
For COc1ccc2c3c1OC1CC(O)C=CC31CCN(C)C2 (configuration not stated) the results were GRP78 ERSR act inactive, TRHR enhancer inactive, D1 antag inactive, TRHR agonist inactive, D1 agonist inactive and D1 potentiator inactive.
CC1CN(c2nc3ccccn3c(=O)c2C=O)CC(C)O1 (configuration not stated) was read as GRP78 ERSR act inactive, TRHR enhancer inactive, D1 antag -33.9, TRHR agonist inactive, D1 agonist inactive and D1 potentiator inactive.
`O=C(N/N=C/c1ccc(Cl)cc1Cl)c1cccc(N2CCCC2=O)c1` gave GRP78 ERSR act inactive, TRHR enhancer 30, D1 antag inactive, TRHR agonist inactive, D1 agonist inactive and D1 potentiator inactive.
`CCCCCCCCOC(=O)C[N+](C)(C)C/C=C(/C)Cl` gave GRP78 ERSR act inactive, TRHR enhancer inactive, D1 antag inactive, TRHR agonist inactive, D1 agonist inactive and D1 potentiator inactive.
Screening O=C(CCc1ccccc1)Nc1ccc(NC(=O)c2ccco2)nc1 returned GRP78 ERSR act inactive, TRHR enhancer inactive, D1 antag inactive, TRHR agonist inactive, D1 agonist inactive and D1 potentiator inactive.
Screening CC(=O)c1c(C)[nH]c(C(=O)OCc2nnc(-c3ccccc3)o2)c1C returned GRP78 ERSR act inactive, TRHR enhancer inactive, D1 antag -31.9, TRHR agonist inactive, D1 agonist inactive and D1 potentiator inactive.
Screening Cc1ccc2nc(-c3ccc(NC(=S)NCCC(C)C)cc3)sc2c1 returned GRP78 ERSR act inactive.
For COc1ccc(/C=C/C(=O)OCC(=O)c2c(N)n(C)c(=O)n(C)c2=O)cc1 the results were GRP78 ERSR act inactive, TRHR enhancer inactive, D1 antag -32, TRHR agonist inactive, D1 agonist inactive and D1 potentiator inactive.
For COc1cccc(NC(=O)CCC(=O)Nc2cccc(OC)c2)c1 the results were GRP78 ERSR act inactive, TRHR enhancer inactive, D1 antag -31.5, TRHR agonist inactive, D1 agonist inactive and D1 potentiator inactive.
Screening COc1ccc(C(=O)NC(=S)N(C)C2CCCCC2)cc1Br returned GRP78 ERSR act inactive, TRHR enhancer inactive, D1 antag inactive, TRHR agonist inactive, D1 agonist inactive and D1 potentiator inactive.
